Records with an inconclusive call do not appear. Calls of active or inactive are those of the source. How the source made its calls: active means hit-call score of the fitted dose curve at least 0.9, where 1 is the maximum; inconclusive means response in the unintended direction; inactive means score below 0.9.
These compounds were tested against cAMP-dependent protein kinase catalytic subunit alpha (Homo sapiens) (UniProt P17612) (assay: ERF_TW_ENZ_hPRKACA: Eurofins (ERF) Enzymatic Radiometric [10 uM ATP] LeadHunter Assay for human PKA AGC Kinase).
Protocol: ERF_TW_ENZ_hPRKACA is a biochemical, single-readout assay that uses extracted gene-proteins in a cell-free assay. Measurements were taken 0.25 hour after chemical dosing in a 96-well plate. See PKA Human AGC Kinase Enzymatic Radiometric Assay [10 uM ATP], Panlabs.ERF_TW_ENZ_hPRKACA is an assay component calculated from the ERF_TW_ENZ_hPRKACA assay. It is designed to measure enzyme activity using a type of enzyme reporter as detected by scintillation counting with radiometry technology.Data from the assay component ERF_TW_ENZ_hPRKACA was analyzed at the assay endpoint, ERF_TW_ENZ_hPRKACA, in the positive analysis fitting direction relative to DMSO as the negative control and baseline of activity. Using a type of enzyme reporter, loss-of-signal activity can be used to understand changes in enzymatic activity as they relate to gene PRKACA. To generalize the intended target to other relatable targets, this assay endpoint is annotated to the kinase intended target family, where the subfamily is serine/threonine kinase.
Human protein kinase PKA expressed in E. coli. is used. Test compound and/or vehicle is preincubated with 23 ng/ml enzyme in modified MOPS buffer pH 7.2 at 37C for 15 minutes. The reaction is initiated by addition of 0.5 uM PKA substrate peptide, 10 uM ATP and 0.25 uCi [gamma32P]ATP for another 15 minute incubation period and terminated by further addition of 3 % H3PO4. An aliquot is removed to a 96 well multiscreen, washed with H3PO4 solution, dried and counted to determine the amount of 32P- PKA substrate peptide formed. Compounds are screened at 10 uM.Test Sample Requirements: Minimum for 1) Screen: 25 ul of 10 mM stock -OR- 1 mg (pre-weighed). 2) Dose Response: 60 ul of 10 mM stock -OR- 1 mg (pre-weighed).

AC50, active:
COc1cc(CCC(=O)CC(=O)CCc2ccc(O)c(OC)c2)ccc1O 3.01 µM
COc1cc(/C=C/C(=O)CC(=O)/C=C/c2ccc(O)c(OC)c2)ccc1O 2.97 µM
O=C(/C=C/c1ccc(O)cc1)CC(=O)/C=C/c1ccc(O)cc1 2.19 µM

— PubChem BioAssay AID2284135 (EPA ToxCast)
